Inconclusive results are not listed. The source made the active and inactive calls. Rule for the calls, unless noted: active = hit-call score of the fitted dose curve at least 0.9, where 1 is the maximum; inconclusive = response in the unintended direction; inactive = score below 0.9.
Experiments:
[1] = TOX21_PR_BLA_Followup_Agonist_viability: Viability Assessment in the Tox21 HEK293 Progesterone Receptor (PR) Agonism Beta-lactamase Follow-Up Assay (AID 2283935);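 note: signal loss means lower viability so actives are cytotoxic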
Procedure, shortened: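 HEK293T PR-UAS-bla, 3,000 cells/well, 2% CS-FBS; 6 hr pre-incubation; cpd in DMSO, 16 hr 37C; LiveBLAzer 2 hr RT, then CellTiter-Glo 30 min RT, luminescence. Decrease = lost viability.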

[2] = TOX21_PR_BLA_Followup_Antagonist_viability: Viability Assessment in the Tox21 HEK293 Progesterone Receptor (PR) Antagonism Beta-lactamase Follow-Up Assay (AID 2283936);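 note: hits lower the luminescence signal meaning cytotoxicity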
Procedure, shortened: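 PR-UAS-bla HEK293T cells (3,000/well, 2% charcoal-stripped FBS) given compound plus R5020 agonist, 16 h at 37C. CellTiter-Glo added after bla read, 30 min at room temperature; luminescence loss indicates cytotoxicity.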

[3] = TOX21_PR_LUC_Followup_Agonist_viability: Viability Assessment in the Tox21 HEK293 Progesterone Receptor (PR) Agonism Luciferase Follow-Up Assay (AID 2283941);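 note: loss of signal means cytotoxicity so actives lower viability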
Procedure, shortened: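 Cells were kept 5 days in charcoal-stripped serum medium before plating HEK293-PR-A-luc at 3,000 cells/well. After 5 h they received DMSO-dissolved compound and incubated 16 h at 37C. Viability was taken from CellTiter-Glo ATP luminescence.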

[4] = target: Thyroid hormone receptor alpha (Rattus norvegicus) + Thyroid hormone receptor beta (Rattus norvegicus) (UniProt P18113+P63059); experiment: TOX21_TR_LUC_GH3_Antagonist_Followup: Tox21 GH3 Thyroid Hormone Receptor Antagonism Luciferase Follow-Up Assay (AID 2283942)
Procedure, shortened: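 Rat pituitary GH3 cells with a TRα/TRβ-driven luciferase reporter, 5 h attachment, then 15 concentrations (92 uM to 5nM final) plus 1.0 nM T3 agonist, 24 h at 37C/5% CO2. ONE-Glo luminescence; signal change fitted against DMSO baseline.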

[5] = target: THRA (gene 7067) (UniProt P10827); experiment: TOX21_TRA_COA_Antagonist_Followup_ratio: Tox21 Thyroid Hormone Receptor alpha Antagonism through Coactivator Recruitment Follow-Up Assay, Ratio (AID 2283953)
Procedure, shortened: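 520:495 nm emission ratio (excitation 340 nm) reports fluorescein-SRC-2 peptide recruitment to GST-TRα LBD by TR-FRET with Tb anti-GST antibody. Values were normalized to DMSO (0%) and T3 control wells (100%); loss of signal indicated antagonism.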

[6] = target: THRB (gene 7068) (UniProt P10828); experiment: TOX21_TRB_BLA_Antagonist_Followup_ratio: Tox21 Thyroid Hormone Receptor beta Antagonism Beta-lactamase (BLA) Follow-Up Assay, Ratio (AID 2283958)
Procedure, shortened: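 HEK293T TRb-bla (GAL4 DBD + hTRβ LBD), 2% cs-FBS phenol red-free DMEM, 5 h attach; cpds 11-pt triplicate, 18 h 37C; CCF4-AM 2 h RT; 460/530 ratio vs DMSO; CellTiter-Glo viability same wells.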

[7] = target: THRB (gene 7068) (UniProt P10828); experiment: TOX21_TRB_COA_Antagonist_Followup_ratio: Tox21 Thyroid Hormone Receptor beta Antagonism through Coactivator Recruitment Follow-Up Assay, Ratio (AID 2283967)
Procedure, shortened: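 Cell-free TR-FRET coactivator recruitment with GST-tagged TRβ LBD (5.0 nM) and fluorescein-labeled SRC-2 peptide (200 nM) detected by terbium anti-GST antibody (2 nM). The 520:495 nm emission ratio was normalized to DMSO (0%) and T3 (100%).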

[8] = target: Retinoic acid receptor RXR-alpha (Homo sapiens) (UniProt P19793); experiment: TOX21_TR_RXR_BLA_Antagonist_Followup_ratio: Tox21 Thyroid Hormone Receptor beta Retinoid X Receptor alpha (RXRa) Antagonism Beta-lactamase (BLA) Follow-Up Assay, Ratio (AID 2283972)
Procedure, shortened: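 RXRa-UAS-bla HEK293T cells in phenol red-free DMEM with 2% charcoal-stripped FBS; compounds at 11 concentrations in triplicate, 16 h at 37C. LiveBLAzer FRET-B/CCF4-AM substrate 2 h at room temperature; read as 460:530 nm ratio versus DMSO.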

[9] = TOX21_TR_RXR_BLA_Antagonist_Followup_viability: Viability Assessment in the Tox21 Thyroid Hormone Receptor beta Retinoid X Receptor alpha (RXRa) Antagonism Beta-lactamase (BLA) Follow-Up Assay (AID 2283979)
Procedure, shortened: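 RXRa-UAS-bla HEK293T cells seeded 2,500/well in phenol red-free DMEM with 2% charcoal-stripped FBS, attached 5 h, then exposed to compounds at 11 concentrations in triplicate for 16 h at 37C/5% CO2. Viability read by CellTiter-Glo ATP luminescence; bidirectional fit versus DMSO.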

[10] = target: PGR (gene 5241) (UniProt P06401); experiment: TOX21_PR_BLA_Followup_Agonist_ratio: Tox21 HEK293 Progesterone Receptor (PR) Agonism Beta-lactamase Follow-Up Assay, Ratio (AID 2283933)
Procedure, shortened: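 HEK293T PR-UAS-bla, 2% CS-FBS; 6 hr preincubation, cpd/DMSO pinned, 16 hr 37C/5% CO2; LiveBLAzer B/G 2 hr RT; FRET ch2/ch1 ratio, agonist direction vs DMSO. Viability by CellTiter-Glo in same wells.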

[11] = target: PGR (gene 5241) (UniProt P06401); experiment: TOX21_PR_BLA_Followup_Antagonist_ratio: Tox21 HEK293 Progesterone Receptor (PR) Antagonism Beta-lactamase Follow-Up Assay, Ratio (AID 2283934)
Procedure, shortened: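 HEK293T PR-UAS-bla, 2% CS-FBS; 6 hr plating, then cpd + R5020 (1 nM final), 16 hr 37C/5% CO2. B/G FRET substrate 2 h RT. Ratio ch2/ch1 vs DMSO; CellTiter-Glo viability multiplexed, autofluorescence checked.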

[12] = target: PGR (gene 5241) (UniProt P06401); experiment: TOX21_PR_LUC_Followup_Agonist: Tox21 HEK293 Progesterone Receptor (PR) Agonism Luciferase Follow-Up Assay (AID 2283937; active = hit-call score of the fitted dose curve at least 0.9, where 1 is the maximum; inactive = score below 0.9)
Procedure, shortened: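 Cells: HEK293-PR-A-luc, 3,000/well, 10% charcoal-stripped FBS assay medium. Compound added after 5 h; 16 h, 37C, 0% CO2. ONE-Glo luciferase, luminescence. Positive fit vs DMSO.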

[13] = target: PGR (gene 5241) (UniProt P06401); experiment: TOX21_PR_LUC_Followup_Antagonist: Tox21 HEK293 Progesterone Receptor (PR) Antagonism Luciferase Follow-Up Assay (AID 2283938);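 note: curve fitted upward as signal gain over DMSO baseline despite antagonist label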
Procedure, shortened: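 HEK293-PR-A-luc cells were precultured 5 days in medium with 10% charcoal-stripped FBS, seeded 3,000/well, then exposed to compounds in DMSO for 16 h at 37C. Luciferase was read by ONE-Glo luminescence after 30 min at room temperature.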

[14] = target: Nucleoli Translocation, AR (gene 367) (UniProt P10275); experiment: UPITT_HCI_U2OS_AR_TIF2_Nucleoli_Antagonist: University of Pittsburgh U2OS Androgen Receptor-Transcriptional Intermediary Factor 2 (AR-TIF2) Antagonism High Content Imaging Assay for Nucleoli Translocation (AID 2283997)
Procedure, shortened: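 U2OS cells expressing RFP-tagged human AR and GFP-tagged TIF2 were imaged by high-content fluorescence microscopy for red AR signal in the nucleolar region. Compounds were screened at 20 uM final (0.2% DMSO), with activity fitted relative to DHT as baseline.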

[15] = target: Ratio of Nucleoli Translocation and Cytoplasm, AR (gene 367) (UniProt P10275); experiment: UPITT_HCI_U2OS_AR_TIF2_Nucleoli_Cytoplasm_Ratio_Antagonist: University of Pittsburgh U2OS Androgen Receptor-Transcriptional Intermediary Factor 2 (AR-TIF2) Antagonism High Content Imaging Assay for Ratio of Nucleoli Translocation and Cytoplasm (AID 2283999);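 note: antagonists lower the DHT-driven ratio of nucleolar to cytoplasmic red signal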
Procedure, shortened: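 Human osteosarcoma U2OS line, AR fused to RFP, coactivator TIF2 fused to GFP. Cpds 20 uM final, 0.2% DMSO (screen); 0.195–50 uM final, 0.5% DMSO (CRC). Endpoint: nucleoli/cytoplasm red signal ratio, DHT as baseline, loss-of-signal antagonist mode.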

[16] = target: Ratio of Nucleoli Translocation and Cytoplasm, AR (gene 367) (UniProt P10275); experiment: UPITT_HCI_U2OS_AR_TIF2_Nucleoli_Cytoplasm_Ratio_Agonist: University of Pittsburgh U2OS Androgen Receptor-Transcriptional Intermediary Factor 2 (AR-TIF2) Agonism High Content Imaging Assay for Ratio of Nucleoli Translocation and Cytoplasm (AID 2284000);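 note: hits raise the red nucleolar to cytoplasm ratio above vehicle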
Procedure, shortened: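 U2OS cells expressing RFP-tagged human AR and GFP-tagged TIF2 were imaged by high-content fluorescence microscopy. The endpoint is the ratio of nucleolar to cytoplasmic red fluorescence, fitted for gain of signal relative to DMSO. Concentration-response spanned 0.195 to 50 uM final (0.5% DMSO).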

[17] = CCTE_Harrill_HTTr_Viability_MCF7: CCTE's 6-hour Cell Viability Assessment for the High-Throughput Transcriptomics (HTTr) Platform, in MCF-7 cells cultured in DMEM + 10% fetal bovine serum, Harrill Lab (AID 2284010; active = hit-call score of the fitted dose curve at least 0.9, where 1 is the maximum; inactive = score below 0.9)
Procedure, shortened: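 Cells were dosed with chemicals in an eight-point dilution series, imaged 6 hours later for propidium iodide uptake, and the endpoint was analyzed by bidirectional fitting against DMSO as negative control.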

[18] = CCTE_Harrill_HTTr_Apoptosis_MCF7: CCTE's 6-hour Apoptosis Assessment for the High-Throughput Transcriptomics (HTTr) Platform, in MCF-7 cells cultured in DMEM + 10% fetal bovine serum, Harrill Lab (AID 2284011; active = hit-call score of the fitted dose curve at least 0.9, where 1 is the maximum; inactive = score below 0.9)
Procedure, shortened: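 MCF-7 cells in DMEM + 10% fetal bovine serum were exposed to chemicals for 6 hours over an eight-point dilution series. Caspase-3/7 activation was imaged by high content imaging with CellEvent Caspase 3/7 Green; bidirectional fitting used DMSO as baseline.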

[19] = TOX21_TRB_BLA_Antagonist_Followup_viability: Viability Assessment in the Tox21 Thyroid Hormone Receptor beta Antagonism Beta-lactamase (BLA) Follow-Up Assay (AID 2283961)
Procedure, shortened: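 HEK293T cells stably expressing GAL4-DBD/human TRβ-LBD with UAS-bla reporter, 3,000 cells/well in phenol red-free DMEM, 2% charcoal-stripped FBS. Compounds at 11 concentrations in triplicate, 18 h at 37C/5% CO2; viability by CellTiter-Glo luminescence after 30 min at room temperature.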

THRB (gene 7068), sequence (P10828 whole entry, looked up, the tested form may be a part): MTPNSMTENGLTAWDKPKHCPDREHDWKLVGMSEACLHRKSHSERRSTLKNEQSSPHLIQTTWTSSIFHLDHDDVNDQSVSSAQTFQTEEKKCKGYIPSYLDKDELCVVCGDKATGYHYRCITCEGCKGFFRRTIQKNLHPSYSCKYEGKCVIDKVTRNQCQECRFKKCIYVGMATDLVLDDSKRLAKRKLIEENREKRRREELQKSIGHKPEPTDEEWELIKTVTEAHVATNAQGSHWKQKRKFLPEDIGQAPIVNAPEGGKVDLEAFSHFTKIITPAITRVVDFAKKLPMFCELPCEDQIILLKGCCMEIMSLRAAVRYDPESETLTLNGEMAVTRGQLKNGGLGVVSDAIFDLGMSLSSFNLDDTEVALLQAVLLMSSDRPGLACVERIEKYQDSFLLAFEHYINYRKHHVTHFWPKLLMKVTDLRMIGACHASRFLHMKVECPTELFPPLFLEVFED
PGR (gene 5241), sequence (P06401 whole entry, looked up): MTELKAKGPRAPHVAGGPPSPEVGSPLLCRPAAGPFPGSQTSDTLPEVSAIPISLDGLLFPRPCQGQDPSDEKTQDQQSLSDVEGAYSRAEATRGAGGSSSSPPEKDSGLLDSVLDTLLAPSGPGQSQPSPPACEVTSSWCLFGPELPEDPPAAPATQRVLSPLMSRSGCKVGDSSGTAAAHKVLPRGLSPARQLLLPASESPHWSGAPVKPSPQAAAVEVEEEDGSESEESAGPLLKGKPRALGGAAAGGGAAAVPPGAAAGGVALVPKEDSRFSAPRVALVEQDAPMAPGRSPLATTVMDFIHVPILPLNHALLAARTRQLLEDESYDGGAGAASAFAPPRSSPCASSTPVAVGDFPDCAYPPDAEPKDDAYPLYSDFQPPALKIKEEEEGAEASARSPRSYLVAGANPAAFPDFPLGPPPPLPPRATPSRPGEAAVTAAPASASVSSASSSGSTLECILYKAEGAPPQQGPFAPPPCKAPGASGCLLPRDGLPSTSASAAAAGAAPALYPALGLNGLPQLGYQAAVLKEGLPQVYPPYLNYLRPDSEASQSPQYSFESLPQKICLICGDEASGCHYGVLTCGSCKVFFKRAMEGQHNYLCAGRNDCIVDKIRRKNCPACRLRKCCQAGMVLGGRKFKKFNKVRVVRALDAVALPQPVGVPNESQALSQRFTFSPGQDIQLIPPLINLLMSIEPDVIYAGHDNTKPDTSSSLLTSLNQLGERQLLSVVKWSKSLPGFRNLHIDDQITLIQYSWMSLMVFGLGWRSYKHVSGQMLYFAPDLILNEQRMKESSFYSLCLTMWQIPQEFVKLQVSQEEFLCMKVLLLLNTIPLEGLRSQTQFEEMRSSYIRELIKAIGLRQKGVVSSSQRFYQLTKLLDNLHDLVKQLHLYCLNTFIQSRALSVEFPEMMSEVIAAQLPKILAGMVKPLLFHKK
THRA (gene 7067), sequence (P10827 whole entry, looked up, the tested form may be a part): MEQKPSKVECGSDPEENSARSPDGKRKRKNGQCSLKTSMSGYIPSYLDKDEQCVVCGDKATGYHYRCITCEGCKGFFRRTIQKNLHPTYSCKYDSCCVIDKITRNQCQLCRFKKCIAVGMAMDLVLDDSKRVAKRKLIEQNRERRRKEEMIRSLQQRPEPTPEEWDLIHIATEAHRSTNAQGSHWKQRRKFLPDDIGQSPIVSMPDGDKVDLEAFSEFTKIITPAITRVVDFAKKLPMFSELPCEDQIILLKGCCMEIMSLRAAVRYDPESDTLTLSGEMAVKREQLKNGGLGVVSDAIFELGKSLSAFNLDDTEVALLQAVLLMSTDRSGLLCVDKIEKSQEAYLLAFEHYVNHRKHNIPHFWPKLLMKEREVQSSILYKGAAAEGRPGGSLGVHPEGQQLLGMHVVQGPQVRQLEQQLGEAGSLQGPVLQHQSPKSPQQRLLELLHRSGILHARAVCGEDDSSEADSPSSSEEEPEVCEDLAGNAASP
Retinoic acid receptor RXR-alpha (Homo sapiens), sequence (P19793 whole entry, looked up): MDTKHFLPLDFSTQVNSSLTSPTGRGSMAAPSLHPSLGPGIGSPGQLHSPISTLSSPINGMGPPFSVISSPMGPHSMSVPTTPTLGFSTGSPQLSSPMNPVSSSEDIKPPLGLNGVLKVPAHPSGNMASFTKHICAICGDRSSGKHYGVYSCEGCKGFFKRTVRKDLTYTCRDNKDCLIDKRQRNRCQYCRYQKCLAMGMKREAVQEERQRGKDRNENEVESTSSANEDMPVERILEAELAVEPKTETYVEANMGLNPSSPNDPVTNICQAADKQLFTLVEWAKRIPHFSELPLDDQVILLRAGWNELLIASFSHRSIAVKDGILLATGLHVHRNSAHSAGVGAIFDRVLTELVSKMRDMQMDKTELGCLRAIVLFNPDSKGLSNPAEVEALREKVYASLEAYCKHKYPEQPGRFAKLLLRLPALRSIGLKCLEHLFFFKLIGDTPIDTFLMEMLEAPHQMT
Ratio of Nucleoli Translocation and Cytoplasm, AR (gene 367), sequence (P10275 whole entry, looked up, the tested form may be a part): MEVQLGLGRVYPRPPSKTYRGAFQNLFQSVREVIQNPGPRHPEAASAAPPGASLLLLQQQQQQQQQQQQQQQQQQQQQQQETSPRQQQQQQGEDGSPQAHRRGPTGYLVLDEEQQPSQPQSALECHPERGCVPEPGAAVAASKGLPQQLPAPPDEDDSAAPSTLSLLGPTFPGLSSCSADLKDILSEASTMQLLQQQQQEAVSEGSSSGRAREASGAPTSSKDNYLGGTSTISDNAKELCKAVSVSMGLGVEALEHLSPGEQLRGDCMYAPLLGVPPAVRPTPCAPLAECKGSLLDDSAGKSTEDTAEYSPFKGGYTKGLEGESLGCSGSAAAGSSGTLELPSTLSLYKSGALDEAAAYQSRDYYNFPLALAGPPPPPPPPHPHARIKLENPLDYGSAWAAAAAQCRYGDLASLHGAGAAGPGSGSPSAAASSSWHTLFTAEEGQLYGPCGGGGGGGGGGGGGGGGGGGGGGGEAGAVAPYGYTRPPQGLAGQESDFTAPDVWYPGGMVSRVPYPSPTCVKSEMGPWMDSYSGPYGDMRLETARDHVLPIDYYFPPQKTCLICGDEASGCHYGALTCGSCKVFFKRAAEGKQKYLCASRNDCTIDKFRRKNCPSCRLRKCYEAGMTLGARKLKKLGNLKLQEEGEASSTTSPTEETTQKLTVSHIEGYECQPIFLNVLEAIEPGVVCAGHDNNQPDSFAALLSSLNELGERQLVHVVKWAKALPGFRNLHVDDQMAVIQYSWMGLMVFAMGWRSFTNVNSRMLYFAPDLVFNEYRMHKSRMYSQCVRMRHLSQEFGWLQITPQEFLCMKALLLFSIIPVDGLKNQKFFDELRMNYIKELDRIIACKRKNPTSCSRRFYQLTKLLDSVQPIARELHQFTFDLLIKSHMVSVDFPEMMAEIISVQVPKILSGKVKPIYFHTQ
Nucleoli Translocation, AR (gene 367), sequence (P10275 whole entry, looked up): as the sequence (P10275 whole entry, looked up, the tested form may be a part) above

SMILES: Clc1ccccc1CN1CCc2sccc2C1
- outcome [1]: inactive
- outcome [2]: inactive
- outcome [3]: inactive

SMILES: CCCCCCC[N+](CC)(CC)CCCCc1ccc(Cl)cc1
- outcome [4]: inactive
- outcome [5]: inactive
- outcome [6]: inactive
- outcome [7]: inactive
- outcome [8]: inactive
- outcome [9]: inactive

SMILES: CC1(C)OC(=O)Nc2ccc(Br)cc21
- outcome [10]: inactive
- outcome [11]: inactive
- outcome [1]: inactive
- outcome [2]: inactive
- outcome [12]: inactive
- outcome [13]: inactive

SMILES: COC(=O)[C@@H]1CC2=CC(=O)CC[C@]2(C)[C@@]23O[C@@H]2C[C@@]2(C)[C@@H](CC[C@@]24CCC(=O)O4)[C@H]13
- outcome [10]: inactive
- outcome [1]: inactive
- outcome [2]: inactive
- outcome [12]: inactive
- outcome [13]: inactive
- outcome [3]: inactive

SMILES: O=C1NC(=O)c2ccc3c4ccc5c6c(ccc(c7ccc1c2c73)c64)C(=O)NC5=O
- outcome [14]: inactive
- outcome [15]: inactive
- outcome [16]: inactive
- outcome [17]: inactive
- outcome [18]: inactive

SMILES: COc1cc(NCc2ccc3nc(N)nc(N)c3c2C)cc(OC)c1OC
- outcome [4]: inactive
- outcome [5]: inactive
- outcome [6]: inactive
- AC50 [19]: 1460 nM (active)
- outcome [7]: inactive
- AC50 [8]: 1760 nM (active)
- AC50 [9]: 1770 nM (active)

SMILES: CCOC(=O)C(C)CC (configuration not stated)
- outcome [17]: inactive
- outcome [18]: inactive

SMILES: CCC(=O)O[C@]1(C(=O)COC)[C@@H](C)C[C@H]2[C@@H]3CCC4=CC(=O)C=C[C@]4(C)C3(F)[C@@H](O)C[C@@]21C (some centres not stated)
- AC50 [10]: 468 nM (active)
- outcome [11]: inactive
- outcome [1]: inactive
- outcome [2]: inactive
- AC50 [12]: 6.7 nM (active)
- outcome [13]: inactive
- outcome [3]: inactive

SMILES: C[C@]12CCC(=O)C=C1CC[C@H]1[C@@H]3CC[C@](O)(C(=O)CO)[C@@]3(C)C[C@H](O)[C@@]12F
- outcome [11]: inactive
- outcome [1]: inactive
- outcome [2]: inactive
- outcome [13]: inactive
- outcome [3]: inactive

SMILES: Cc1nc2ccc(CN(C)c3ccc(C(=O)N[C@@H](CCC(=O)O)C(=O)O)s3)cc2c(=O)[nH]1
- outcome [4]: inactive
- outcome [6]: inactive
- outcome [7]: inactive
- outcome [9]: inactive

SMILES: C#C[C@]1(O)CC[C@H]2[C@@H]3CCC4=C(CCC(=O)C4)[C@H]3CC[C@@]21C
- outcome [4]: inactive
- outcome [5]: inactive
- outcome [6]: inactive
- outcome [19]: inactive
- outcome [7]: inactive
- outcome [9]: inactive

SMILES: CCN(CC)CC(=O)OCC(=O)[C@@]1(O)CC[C@H]2[C@@H]3CCC4=CC(=O)CC[C@]4(C)[C@H]3[C@@H](O)C[C@@]21C
- outcome [10]: inactive
- outcome [11]: inactive
- outcome [1]: inactive
- outcome [2]: inactive
- AC50 [12]: 1470 nM (active)
- outcome [13]: inactive
- outcome [3]: inactive

SMILES: C/C=C1\C(=O)C[C@H]2[C@@H]3CCC4=CC(=O)CC[C@]4(C)[C@H]3CC[C@]12C
- outcome [1]: inactive
- outcome [13]: inactive
- outcome [3]: inactive
